This is part of a sample that, as a whole, favours compounds with a hit. Of some 83,000 tested, about 20% had one in any assay.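 Assay: single dose, 48 h. Readout: percent growth (0 = no net growth; negative = cell death). Active: <10.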 A number with no mark means an inactive call. Activity calls are given as the source filed them.

One assay deals with SK-MEL-5 melanoma. Kind of assay: NCI-60 one-dose screen, 48 h (100 = growth as untreated, 0 = no growth, -100 = all killed). Particulars: 10 µM unless noted.
Consider `Clc1ccccc1/C=C/c1nn2c(-c3ccncc3)nnc2s1`, for which the growth was 99.3%.

In the case of `CS(=O)c1nccc(-c2c(-c3ccc(F)c(OCc4ccccc4)c3)nc3sccn23)n1` (stereo not drawn), the growth was 100%.

Take `Nc1n[nH]c2cccc(C#Cc3cccc(NC(=O)c4cccc(OC(F)(F)F)c4)c3)c12`: the growth was 80.9%.

For the compound `O=C1Nc2ccc(Cl)cc2/C1=C/c1ccc(OCc2ccc(Br)cc2F)cc1`, the growth is 92.6%.

As for `CN1CCN(c2nc(-c3cnc4ccccc4n3)cc3ccccc23)CC1`, the growth was 66.4%.

`CCNC(=O)Oc1ccc(/C(=C(/C)c2ccccc2)c2ccc(OCCN3CCCC3)cc2)cc1`: the growth is 25.4%.

In the case of `O=C(CSc1nnc(-c2cccs2)n1-c1ccccc1)Nc1ccc(F)cc1`, the growth was 97.6%.

Take `C#C[C@]1(O)CC[C@H]2[C@@H]3CC=C4c5sc(Nc6cccc(C)n6)nc5CC[C@]4(C)[C@H]3CC[C@@]21C`: the growth was 3.52% (active).

With `Cc1ccccc1NC1CC(=O)N(c2ccc(Cl)cc2Cl)C1=O` (stereo not drawn), the growth is 94.4%.

For the compound `C/C(=C(/c1ccc(O)cc1)c1ccc(OCCN(C)C)cc1)c1ccc(Cl)cc1`, the growth was 42.9%.

For `Cc1nn(-c2ccc(Br)cc2)c2nc(CCl)[nH]c(=O)c12`, the growth was 102%.

On to `ClC(Cl)c1nc(-c2cccs2)n2nc(-c3ccccc3)cc2n1`, for which the growth was 89.8%.

On to `Cc1cn(-c2cc(NC(=O)c3cncc(C#Cc4cnc5ccc(O[C@@H]6CCOC6)nn45)c3)cc(C(F)(F)F)c2)cn1`, for which the growth was -98.4% (active).

For another assay, the system named is UACC-62 melanoma. The description is as above. The conditions noted are these: 10 µM unless noted.
`COc1ccc(/C=N/Nc2nc(Nc3ccccc3)nc(Nc3ccc(S(N)(=O)=O)cc3)n2)cc1`: the growth was 87%.

`COc1ccc(-c2cc(-c3cccc4ccccc34)n3c(n2)nc2ccccc23)cc1`: the growth was 33.7%.

In the case of `COc1ccc2c(c1)c(-c1nn3c(=O)cc(-c4ccccc4)nc3s1)cn2C`, the growth was 24.2%.

For `CC1(C)CC[C@]2(C(=O)N3CCCNCC3)CC[C@]3(C)C(=CC[C@@H]4[C@@]5(C)CCC(=O)C(C)(C)[C@@H]5CC[C@]43C)[C@H]2C1`, the growth was 89.6%.

Regarding `CCOC(=O)C1=C(C)Nc2nnc(Nc3ccccc3)n2C1c1ccccc1` (stereo not drawn), the growth is 75.3%.

With `Cc1nc(-c2cc3ccccc3c(N3CCN(C)CC3)n2)cs1`, the growth is 90.8%.

Consider `COc1c([C@@H](CC(C)C)OC(C)=O)ccc2c1C(=O)OCc1cc(C)cc(O)c1O2`, for which the growth is 31.3%.

Turning to `O=C1CSC(=O)N1Cc1cc2ccccc2nc1Cl`, the growth is 93.9%.

Take `COc1cc2oc(-c3cccc(NC(=O)c4cc(NC(=O)[C@H](C)N)ccc4Cl)c3)cc(=O)c2c(OC)c1OC`: the growth was 89.3%.

Take `COc1cc2oc(-c3cccc(NC(=O)c4cc(NC(=O)[C@H](C)NC(=O)OC(C)(C)C)ccc4C)c3)cc(=O)c2c(OC)c1OC`: the growth was 75.4%.

`C/C(=C(/C)C1CC1CCN(C(=O)c1ccc([N+](=O)[O-])cc1)S(=O)(=O)c1ccc(C)cc1)C1CCCCC1` (stereo not drawn): the growth was 79.7%.

In the case of `NS(=O)(=O)Oc1ccc2nc(Nc3ccc(F)c(F)c3)ccc2c1`, the growth was 85.5%.

`COc1ccc([C@H]2[C@H](O)C(=O)N2c2cc(OC)c(OC)c(OC)c2)cc1O`: the growth is 27.9%.

For `COc1cc(-c2nc(SCc3ccc(C)cc3)[nH]c(=O)c2C#N)ccc1OCc1ccccc1`, the growth was 97.8%.

Turning to `CCOC(=O)Nc1cccc(-n2cnc3cc(-c4ccc(O)cc4)ccc32)c1`, the growth was 35.8%.

Turning to `COc1cc(O)c2c(c1)[C@H]1O[C@@H]1C[C@H](O)[C@H](O)C(=O)/C=C\C[C@H](C)OC2=O`, the growth was -12.4% (active).

Regarding `CN1CCN(c2ccc(C(=O)/C=C/c3ccc(Cl)c(C(F)(F)F)c3)cc2)CC1`, the growth was 75.4%.

Consider `C=CCn1c(SCC(=O)Nc2cccc(C(=O)/C=C/c3ccc(Cl)cc3)c2)nc2ccccc2c1=O`, for which the growth was 72.2%.

For the compound `Cc1cc2nc(C(Cl)Cl)nc(-c3ccco3)n2n1`, the growth was 78.2%.

As for `C=CCn1c(SCC(=O)c2ccc(OC)cc2)nnc1-c1ccc(OC)cc1`, the growth was 95.4%.

As for `COc1cc2c3c(n(CCCNC4CCCCC4)c(=O)c2cc1OC)-c1cc2c(cc1C3=O)OCO2`, the growth is 81%.

With `C#CCOc1ccc(/C=N/Nc2nc(-c3cc(Cl)ccc3Cl)cs2)cc1`, the growth was 80.3%.

In the case of `CS(=O)(=O)c1ccc2c(c1)c1c(n2S(=O)(=O)c2ccc(Cl)cc2)CCCC1`, the growth was 15.5%.

With `CC(=O)NC(C)(C)C(=O)N1CCC[C@H]1C(=O)NC(C)(C)C(=O)N[C@@H](C)C(=O)NC(C)(C)C(=O)NC(C)(C)C(=O)N[C@@H](CCC(N)=O)C(=O)NC(C)(C)C(=O)N[C@H](C(=O)NC(C)(C)C(=O)NCC(=O)N[C@@H](CC(C)C)C(=O)NC(C)(C)C(=O)N1CCC[C@H]1C(=O)N[C@H](C(=O)NC(C)(C)C(=O)NC(C)(C)C(=O)N[C@@H](CCC(N)=O)C(=O)N[C@@H](CCC(N)=O)C(=O)N[C@H](CO)Cc1ccccc1)C(C)C)C(C)C`, the growth is 35% [4.25 µM].

As to `O=C(O)CNS(=O)(=O)c1ccc(Oc2ccc(S(=O)(=O)NCC(=O)O)cc2)cc1`, the growth is 99%.

The values above are taken from PubChem BioAssay (NCI).
